The panel holds about 83,000 compounds, 20% with a hit somewhere; the sample as a whole holds those more often.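 Activity criterion: percent growth below 10, measured after cells in 96-well plates were exposed to a single compound concentration for 48 hours.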 Unmarked numbers belong to inactive results. Active and inactive are the calls of the source.
Key:
Assay in all cases: NCI-60 one-dose screen, 48 h (100 = growth as untreated, 0 = no growth, -100 = all killed)
Details in all cases: 10 µM unless noted
NCI-H23 lung = test system: NCI-H23 lung
NCI-H226 lung = test system: NCI-H226 lung
NCI-H322M lung = test system: NCI-H322M lung
HOP-62 NSCLC = test system: HOP-62 NSCLC
NCI-H460 lung = test system: NCI-H460 lung
HOP-92 NSCLC = test system: HOP-92 NSCLC
NCI-H522 lung = test system: NCI-H522 lung
A549/ATCC NSCLC = test system: A549/ATCC NSCLC
786-0 renal = test system: 786-0 renal
COLO 205 colon = test system: COLO 205 colon
DU-145 prostate = test system: DU-145 prostate
MALME-3M melanoma = test system: MALME-3M melanoma
MDA-MB-231 breast = test system: MDA-MB-231 breast
RXF 393 renal = test system: RXF 393 renal
SF-268 CNS = test system: SF-268 CNS
SF-295 CNS = test system: SF-295 CNS
SF-539 CNS = test system: SF-539 CNS
UACC-257 melanoma = test system: UACC-257 melanoma
K-562 leukemia = test system: K-562 leukemia

O=c1[nH]c(NCc2nnnn2-c2ccc(Br)cc2)nc2sc3c(c12)CCCC3
growth (NCI-H23 lung): 97.6%
growth (NCI-H226 lung): 94.3%
growth (NCI-H322M lung): 91.1%
growth (HOP-62 NSCLC): 94.1%
growth (NCI-H460 lung): 100%
growth (HOP-92 NSCLC): 94.5%
growth (NCI-H522 lung): 72.2%
growth (A549/ATCC NSCLC): 77.4%
growth (786-0 renal): 88%
growth (COLO 205 colon): 97.9%
growth (DU-145 prostate): 106%
growth (MALME-3M melanoma): 112%
growth (MDA-MB-231 breast): 92.4%
growth (RXF 393 renal): 103%
growth (SF-268 CNS): 98.7%
growth (SF-295 CNS): 92.1%
growth (SF-539 CNS): 95.9%
growth (UACC-257 melanoma): 96%

COc1cc(NC(=O)c2cccc(-c3cc(=O)c4c(O)c(OC)c(OC)cc4o3)c2)cc(OC)c1OC
growth (NCI-H23 lung): 34.9%
growth (NCI-H226 lung): 7.69% (active)
growth (NCI-H322M lung): 74.4%
growth (HOP-62 NSCLC): 11.7%
growth (NCI-H460 lung): 53.8%
growth (HOP-92 NSCLC): 56.1%
growth (NCI-H522 lung): 41.2%
growth (A549/ATCC NSCLC): 40.5%
growth (786-0 renal): 66.3%
growth (COLO 205 colon): 67.7%
growth (DU-145 prostate): 57.3%
growth (K-562 leukemia): 54.5%
growth (MALME-3M melanoma): 51%
growth (RXF 393 renal): 75%
growth (SF-268 CNS): 61.9%
growth (SF-295 CNS): 61.5%
growth (SF-539 CNS): 51.7%
growth (UACC-257 melanoma): 66.1%

CCCCN(Cc1ccc(C(=O)NO)cc1)C(=O)Nc1ccc(OCCCCCCCCCn2cc(CCCCC(=O)N[C@H](C(=O)N3C[C@H](O)C[C@H]3C(=O)NCc3ccc(-c4scnc4C)cc3)C(C)(C)C)nn2)cc1
growth (NCI-H23 lung): 33.4%
growth (NCI-H226 lung): 46.1%
growth (NCI-H322M lung): 63.7%
growth (HOP-62 NSCLC): 39.7%
growth (NCI-H460 lung): 11.6%
growth (HOP-92 NSCLC): -11.4% (active)
growth (NCI-H522 lung): 19.5%
growth (A549/ATCC NSCLC): 86.8%
growth (786-0 renal): 69.8%
growth (COLO 205 colon): 36.9%
growth (DU-145 prostate): 50.8%
growth (K-562 leukemia): 16.2%
growth (MALME-3M melanoma): 23.8%
growth (MDA-MB-231 breast): 59.6%
growth (SF-268 CNS): 36.2%
growth (SF-295 CNS): 92%
growth (SF-539 CNS): 32%
growth (UACC-257 melanoma): 60%

COc1ccc(-c2nc3sccn3c2/C=C/C(=O)c2c[nH]c3ccccc23)cc1
growth (NCI-H23 lung): 73.2%
growth (NCI-H226 lung): 66.8%
growth (NCI-H322M lung): 63.6%
growth (HOP-62 NSCLC): 71.7%
growth (NCI-H460 lung): 70.2%
growth (HOP-92 NSCLC): -5.53% (active)
growth (NCI-H522 lung): 55.6%
growth (A549/ATCC NSCLC): 54.1%
growth (786-0 renal): 78.8%
growth (COLO 205 colon): 102%
growth (DU-145 prostate): 57.3%
growth (K-562 leukemia): 78.9%
growth (MALME-3M melanoma): 69.8%
growth (MDA-MB-231 breast): 32.7%
growth (SF-268 CNS): 61.3%
growth (SF-295 CNS): 78.5%
growth (SF-539 CNS): 82.7%
growth (UACC-257 melanoma): 87.2%

COc1cc(NC(=O)c2cccc(-c3cc(=O)c4c(OC)c(OC)c(OC)cc4o3)c2)cc(OC)c1OC
growth (NCI-H23 lung): 48.8%
growth (NCI-H226 lung): 58.5%
growth (NCI-H322M lung): 69.5%
growth (HOP-62 NSCLC): 37.5%
growth (NCI-H460 lung): 30%
growth (HOP-92 NSCLC): 24.7%
growth (NCI-H522 lung): 34.7%
growth (A549/ATCC NSCLC): 43.5%
growth (786-0 renal): 31.8%
growth (COLO 205 colon): 44.3%
growth (DU-145 prostate): 54.3%
growth (K-562 leukemia): 27.6%
growth (MALME-3M melanoma): 56.4%
growth (RXF 393 renal): 53.2%
growth (SF-268 CNS): 67.1%
growth (SF-295 CNS): 45%
growth (SF-539 CNS): 52.6%
growth (UACC-257 melanoma): 52.8%

Nc1c(C(=O)Nc2ccccc2)sc2nc3c(cc12)CCCCCC3
growth (NCI-H23 lung): 22.5%
growth (NCI-H226 lung): 27%
growth (NCI-H322M lung): 29.2%
growth (HOP-62 NSCLC): 15.5%
growth (NCI-H460 lung): 4.61% (active)
growth (HOP-92 NSCLC): 76.5%
growth (NCI-H522 lung): -11.6% (active)
growth (A549/ATCC NSCLC): 15%
growth (786-0 renal): 10.4%
growth (COLO 205 colon): -17% (active)
growth (DU-145 prostate): 18.6%
growth (K-562 leukemia): 7.92% (active)
growth (MALME-3M melanoma): 31.3%
growth (RXF 393 renal): -38.7% (active)
growth (SF-268 CNS): 36.6%
growth (SF-295 CNS): -0.47% (active)
growth (SF-539 CNS): -41.8% (active)
growth (UACC-257 melanoma): 44.9%

COc1cc(-c2ncn(/C=C\c3nnco3)n2)cc(C(F)(F)F)c1
growth (NCI-H23 lung): 26.6%
growth (NCI-H226 lung): -0.243% (active)
growth (NCI-H322M lung): 8.72% (active)
growth (HOP-62 NSCLC): 39.8%
growth (NCI-H460 lung): 0.25% (active)
growth (HOP-92 NSCLC): 61.4%
growth (NCI-H522 lung): -11.4% (active)
growth (A549/ATCC NSCLC): 16.7%
growth (786-0 renal): 5.1% (active)
growth (COLO 205 colon): 0.0945% (active)
growth (DU-145 prostate): 18.4%
growth (K-562 leukemia): 6.9% (active)
growth (MALME-3M melanoma): 2.52% (active)
growth (RXF 393 renal): -26.2% (active)
growth (SF-268 CNS): 10.9%
growth (SF-295 CNS): 53.6%
growth (SF-539 CNS): 6.11% (active)
growth (UACC-257 melanoma): 53%

Cn1ccnc1C(=O)/C=C/c1ccc(C(=O)Nc2ccc(S(F)(F)(F)(F)F)cc2)cc1
growth (NCI-H23 lung): 17.8%
growth (NCI-H226 lung): 43.9%
growth (NCI-H322M lung): 15.4%
growth (HOP-62 NSCLC): 24.4%
growth (NCI-H460 lung): -4.08% (active)
growth (HOP-92 NSCLC): 95.8%
growth (NCI-H522 lung): 42.9%
growth (A549/ATCC NSCLC): 31.5%
growth (786-0 renal): 15.9%
growth (COLO 205 colon): 9.14% (active)
growth (DU-145 prostate): 15.6%
growth (K-562 leukemia): 2.18% (active)
growth (MALME-3M melanoma): 59.6%
growth (MDA-MB-231 breast): 22.4%
growth (SF-268 CNS): 15.3%
growth (SF-295 CNS): 32.7%
growth (SF-539 CNS): -37.1% (active)
growth (UACC-257 melanoma): 42.4%

Source: PubChem BioAssay (NCI)
